Screening data as filed in PubChem BioAssay.
KCNQ2 pot: potentiators of rat KCNQ2 potassium channel; O88943; CHO-K1 KCNQ2, FluxOR thallium flux fluorescence; active compounds read high; B-score at 10 µM; 310,000 compounds, 0.54% hits; AID 2239;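 active = fluorescence ratio B-score at least 3 SD of library B-scores, with initial fluorescence B-score within 3 of them, cut at about 5.3 in these data; same plate scores as AID 2156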;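 also: B-score of peak minus minimum over baseline fluorescence ratio after K+ and Tl+ stimulus; positive B-score means potentiation of KCNQ2 with more thallium influx and brighter signal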
Target sequence (O88943 whole entry, looked up): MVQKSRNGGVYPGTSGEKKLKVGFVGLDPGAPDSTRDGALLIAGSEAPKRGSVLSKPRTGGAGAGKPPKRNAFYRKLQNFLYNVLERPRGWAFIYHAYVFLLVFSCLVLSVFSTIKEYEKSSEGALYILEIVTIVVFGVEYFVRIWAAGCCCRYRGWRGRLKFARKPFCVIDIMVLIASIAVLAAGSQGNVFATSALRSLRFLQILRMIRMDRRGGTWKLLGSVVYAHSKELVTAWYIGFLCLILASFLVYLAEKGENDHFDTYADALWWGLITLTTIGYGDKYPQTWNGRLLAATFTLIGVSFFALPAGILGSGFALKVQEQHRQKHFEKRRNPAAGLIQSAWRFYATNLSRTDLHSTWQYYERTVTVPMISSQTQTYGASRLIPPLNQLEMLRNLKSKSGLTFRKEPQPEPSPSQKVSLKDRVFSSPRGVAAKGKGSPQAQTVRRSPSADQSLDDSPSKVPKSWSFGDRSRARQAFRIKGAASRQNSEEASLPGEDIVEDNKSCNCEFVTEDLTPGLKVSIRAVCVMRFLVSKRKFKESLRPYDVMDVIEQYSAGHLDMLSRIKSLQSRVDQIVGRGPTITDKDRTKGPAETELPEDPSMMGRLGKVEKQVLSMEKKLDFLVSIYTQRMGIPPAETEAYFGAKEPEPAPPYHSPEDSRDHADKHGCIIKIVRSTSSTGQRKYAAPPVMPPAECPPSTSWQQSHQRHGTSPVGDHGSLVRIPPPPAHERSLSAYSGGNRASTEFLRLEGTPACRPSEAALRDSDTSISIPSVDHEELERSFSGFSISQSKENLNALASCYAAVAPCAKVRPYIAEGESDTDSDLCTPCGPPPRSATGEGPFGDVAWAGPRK
KCNQ2 block: blocks the rat KCNQ2 potassium channel; O88943; CHO-K1 KCNQ2, FluxOR thallium flux, 20 min; active compounds read low; B-score at 10 µM; 310,000 compounds, 1.1% hits; AID 2156;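 active = fluorescence ratio B-score at most minus 3 library SDs, with starting brightness B-score within 2 library SDs, cut at about -5.5 in these data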
An asterisk follows results filed as active; i = inactive; . = no result given. Only some compounds are listed: those with a hit (about 1.6% of all), similar ones and a draw of the others.

SMILES	KCNQ2 pot	KCNQ2 block
C=CCn1c(SCC(=O)Nc2ccc(F)cc2)nc2ccccc2c1=O	.	i
C=CCn1c(C)cc(C(=O)COC(=O)[C@@H](NC(=O)c2ccccc2Cl)C(C)C)c1C	-7.49	-7.49*
CCOC(=O)C1CCCN(c2c(C(=O)c3ccccc3)cnc3ccccc23)C1 (centres undefined)	.	i
CCCCC(O)(c1ccc(OC)cc1)C(CN1CCOCC1)c1ccccc1 (centres undefined)	0.75	i
O=C(c1ccccc1)N(Cc1ccccc1)Cc1ccccc1	-6.32	-6.32*
COC(=O)C1CCCN1C(=O)COc1ccc(Br)cc1Cl (centres undefined)	6.63*	i
OC(CCN1CCCCC1)(c1ccccc1)C1CCCCC1 (centres undefined)	.	i
CC1CN(C(=S)NC(=O)c2ccco2)CC(C)O1 (centres undefined)	0.9	i
CCCN(CCC)CCCNC(=O)c1cn(-c2ccc(OC)cc2)c(=O)c2ccccc12	0.6	i
CCN1CCN(S(=O)(=O)c2ccc(Cl)c(C(=O)N(C)Cc3ccc(F)cc3)c2)CC1	0.54	i
O=C(NNC1=C(C(=O)C(F)(F)F)CCC1)c1cccc(O)c1	4.4	i
COc1ccccc1OCC(=O)N(Cc1nc(-c2ccc(Cl)cc2)no1)C(C)C	.	i
COc1ccc(-c2noc(CSc3nc4ccccc4c(=O)n3-c3ccc(C)cc3)n2)cc1	-5.74	-5.74*
CC1CC(C)CN(S(=O)(=O)c2ccc3c(c2)oc(=O)n3CC(=O)NCCCOC(C)C)C1 (centres undefined)	0.86	i
CC1(C)C(CSc2nc3ccccc3[nH]2)C1(Cl)Cl (centres undefined)	.	i
CC1(C)Cc2ccccc2C(CSc2ccccc2C(=O)O)=N1	-6.05	-6.05*
C[C@H](NC(=O)C1CCN(S(=O)(=O)c2ccccc2)CC1)C(=O)NCc1ccc(F)cc1	0.98	i
O=C(Nc1ccccn1)c1cc(-c2cccc(Cl)c2)nc2ccccc12	-5.64	-5.64*
CN(Cc1ccccc1)Cc1c(F)cccc1F	6.61*	i
CCOC(=O)COc1cccc(C2NC(=O)c3ccccc3O2)c1 (centres undefined)	0.84	i
CC(C)(C)C1c2[nH]c3ccccc3c2CCN1Cc1cccc(OCCO)c1 (centres undefined)	.	i
COc1ccc(C(=O)Nc2ccccc2C(=O)N/N=C/c2cccc3ccccc23)cc1	-5.83	-5.83*
COC(=O)C(NC(=O)c1ccccc1)=C1C=C(C)OC(C)=C1	5.01	i
Nc1ncc(Br)cc1S(=O)(=O)NCCC(=O)N1CCN(c2ccccc2)CC1	1.61	i
CN(C)CCN(Cc1cccs1)S(=O)(=O)c1csc(C(N)=O)c1	0.19	i
SMILES	KCNQ2 pot	KCNQ2 block
CCCn1c(=O)c(C(=O)NCc2ccncc2)c(O)c2ccccc21	0.05	i
COc1ccccc1CNC(=O)c1csc2c1CCCC2	-6.46	-6.46*
Cc1ccc(CNC(=O)CCS(=O)(=O)c2ccc(Cl)cc2)cc1	.	i
N#CCCN1CCN(C(=O)c2c(N)no[n+]2[O-])CC1	1.73	i
COc1cc2c(cc1OC)C(CSc1ccccc1C(=O)O)=NC(C)(C)C2	.	i
CCc1cccc(NC2c3ccccc3C(=O)N2c2ccc(C)cn2)c1 (centres undefined)	-7.55	-7.55*
O=C(c1cc(-c2ccccc2)nc2ccccc12)N1CCCc2ccccc21	.	i
O=C1OCCC1Sc1nc2ccccc2c(=O)n1Cc1ccc(F)cc1 (centres undefined)	6.28*	i
Clc1ccc(-c2nnc(-c3ccccc3)c(N3CCSCC3)n2)cc1	-6	-6*
N#Cc1ccccc1Sc1ccccc1C(=O)OCC(=O)NC12CC3CC(CC(C3)C1)C2	6.31*	i
O=C(Nc1ccc([N+](=O)[O-])cn1)c1cc(-c2cccc(Cl)c2)nc2ccccc12	-5.58	-5.58*
COc1ccc(CCC(=O)NCc2ccc3c(c2)OCO3)cc1	2.96	i
C=CCn1c(C)cc(C(=O)COC(=O)COc2ccccc2C#N)c1C	.	i
Cc1c(OCC(=O)NCC2CCC(C(=O)NCCCO)CC2)ccc2c(-c3ccccc3)cc(=O)oc12 (centres undefined)	0.01	i
CCOc1cc(/C=C2\CCn3c2nc2cc(Cl)ccc2c3=O)ccc1O	.	i
COc1ccc(CNC(=O)COC(=O)c2ccc(OCc3c(C)noc3C)cc2)cc1OC	0.44	i
Cc1ccc(S(=O)(=O)c2c(C)nn(C(C)(C)C)c2OC(=O)C(C)C)cc1	.	i
O=C(N/N=C\c1ccc[nH]1)C1COc2ccccc2O1 (centres undefined)	.	i
C=CCN(c1ccccc1)S(=O)(=O)c1cccc(C(=O)NNC(=O)c2ccncc2)c1	0.03	i
CC(C)CN(C(=O)c1cccs1)C1CCS(=O)(=O)C1 (centres undefined)	.	i
O=C1OCCC1Sc1nc2ccccc2c(=O)n1-c1ccc(F)cc1 (centres undefined)	.	i
COc1cc2c(cc1OC)C(c1ccc(-c3ccc(Cl)c(Cl)c3)o1)=NCC2	-8.83	-8.83*
N#CC(C(=O)NC1CCCCC1)c1nc2ccccc2nc1N1CCN(c2ccc(F)cc2)CC1 (centres undefined)	-5.77	-5.77*
CN(Cc1ccccc1)C(NC(=O)c1ccccc1)C(Cl)(Cl)Cl (centres undefined)	-5.85	-5.85*
O=C(NNC(=O)c1ccc2ncccc2c1)c1ccc(Cl)cc1	8.05*	i
SMILES	KCNQ2 pot	KCNQ2 block
[O-][n+]1c2ccccc2c2n1CCCN=C2c1ccc(Cl)cc1	.	i
Cc1ccc(NC(=O)c2ccc(NCCN)c([N+](=O)[O-])c2)cc1	.	i
Cc1ccc(C)c(NC(=O)CN(C)C(=O)c2cc(-c3cccs3)nn2-c2ccccc2)c1	0.01	i
Cc1ccc(CN(CC(O)COc2cccc3[nH]cc(C)c23)C(C)(C)C)cc1 (centres undefined)	-6.68	-6.68*
CCOC(=O)C1=C(C)N=c2s/c(=C\c3ccc(O)c([N+](=O)[O-])c3)c(=O)n2C1c1ccccc1OC (centres undefined)	-7.19	-7.19*
O=C(Nc1nc2ccccc2s1)C1CCCN1S(=O)(=O)c1ccc(Cl)cc1 (centres undefined)	-5.59	-5.59*
Cc1cc(NC(=O)c2ccc(Cl)c(S(=O)(=O)N3CCCCC3)c2)no1	.	i
Cc1ccccc1NC(=O)NCc1ccccn1	.	i
O=C(Nc1cccc(Cl)c1)c1cc(F)cc2c1OCOC2	0.08	i
NS(=O)(=O)c1ccc(CNC(=O)c2cc(=O)c3cc(Cl)ccc3o2)cc1	0.36	i
COc1ccc(-c2cc(C(F)(F)F)nc(N3CCN(Cc4ccccc4)CC3)n2)cc1OC	-5.6	-5.6*
CC1=NN(S(=O)(=O)c2ccc(Cl)cc2Cl)C(=O)c2ccccc2O1	0.11	i
O=Nc1c(O)n(Cc2ccc(Cl)cc2Cl)c2ccccc12	-7.99	-7.99*
Cn1c(SCC(=O)Nc2ccc(NC(=O)c3cccc(F)c3)cc2)nnc1-c1ccncc1	.	i
Cc1cc(Cl)ccc1NC(=S)N1CCN(Cc2ccc3c(c2)OCO3)CC1	.	i
CCc1ccc(NC(=O)C2C3CCC(O3)C2C(=O)O)cc1 (centres undefined)	.	i
CCN(CC)C(=O)/C(=C\c1ccc(Br)cc1)NC(=O)c1ccccc1OC	-7.25	-7.25*
CC1C(=O)N2CCCc3cc(NC(=O)c4ccccc4F)cc1c32 (centres undefined)	0.42	i
CC1(C)Cc2c(cnn2-c2ccc(F)cc2)C(NC(=O)CCc2ccncc2)C1 (centres undefined)	0.65	i
CC1CC(c2ccccc2)NS(=O)(=O)O1 (centres undefined)	0.76	i
C/C(CC(C)C)=N\NS(=O)(=O)c1ccc(C)c([N+](=O)[O-])c1	.	i
CC(Oc1ccc(Br)cc1)c1nc2c3ccccc3nc(=S)n2[nH]1 (centres undefined)	5.42*	i
COc1ccc2oc(C(=O)OCC(=O)c3ccc4c(c3)OCCO4)c(C)c2c1	.	i
